697 NFkB inh: inhibitors of the PMA/ionomycin-induced NF-kB reporter in 697 B cells | 697 B-cell NF-kB luciferase reporter, 16 h | inhibition, % at 4 µM | actives 0.33% (n = 330,000); in the data active means inhibition above about 35%
esBAF inh: SWI/SNF esBAF complex inhibition; mouse ES cells, Bmi1-luciferase knock-in reporter, 24 h; 100% = twice the neutral-well signal; reporter increase, % at 12.5 µM; actives 2% (n = 350,000); AID 602393; in the data active means activation above about 40%;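 further: a rise in the Bmi1 reporter signal indicates esBAF inhibition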
Gli-Sufu block: Gli-Sufu pathway antagonism. Sufu-KO-LIGHT fibroblasts, Gli luciferase reporter luminescence. inhibition, % at 5 µM. actives 0.74% (n = 340,000). AID 588413;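 active means inhibition above about 55%, limit read from the data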
Jurkat NFkB inh: inhibitors of the PMA/ionomycin-induced NF-kB reporter in Jurkat cells. PMA/ionomycin-induced NF-kB luciferase reporter, luminescence. AID 435003. inhibition, % at 4 µM. actives 0.53% (n = 330,000); in the data active means inhibition above about 50%
SMARCA2 activ: activators of SMARCA2 function; MG213 cells, MMTV-luciferase reporter, dexamethasone, overnight; activation, % at 9.1 µM; actives 1% (n = 370,000); AID 652017; in the data active means activation above about 7.8%
Hits are given with their value; i = inactive; nt = no result given. In the library only some 3.3% were active in any assay of this set; here they are far more common.

SMILES	697 NFkB inh	esBAF inh	Gli-Sufu block	Jurkat NFkB inh	SMARCA2 activ
CC(C)(CO)NC(=O)c1ccc2nc(Cc3cccc(Cl)c3)oc2c1	i	43	i	i	i
CCOc1ccc(NC(=O)c2ccc3snnc3c2)cc1	i	54	i	i	i
COc1ccccc1C(=O)Nc1ccc2c(C)cc(=O)oc2c1	i	54.4	i	i	i
C[C@H](CO)N1C[C@H](C)[C@H](CN(C)C(=O)c2ccc(F)cc2)Oc2cc(-c3cccc(C#N)c3)ccc2S1(=O)=O	nt	i	nt	nt	nt
CCCCCCN1Cc2ccccc2C1	i	i	i	i	i
COc1ccccc1S(=O)(=O)Nc1ccc2c(c1)C(=O)N(C)C[C@@H](OC)[C@@H](C)CN[C@H](C)CO2	nt	i	nt	nt	nt
Cc1cc(C)cc(NC(=O)CSc2nccn2Cc2ccco2)c1	i	i	i	i	i
O=CN(/C=C1\Sc2ccccc2C1=O)Cc1ccccc1	i	51	i	i	i
Cc1ccc(NC(=O)CSc2nc(O)c(Cc3ccccc3)c(=O)n2-c2ccccc2)cc1	i	25	i	i	i
CC(C)Cn1cnc2c(SCc3ccccc3)nc(N)nc21	nt	76	i	nt	i
COc1ccccc1C(=O)NCc1ccc(-c2nc3ccccc3s2)cc1	i	nt	i	i	i
COC(=O)c1cccc(NC(=O)c2cccc(OC)c2)c1	i	61	i	i	i
C[C@@H]1CN([C@@H](C)CO)C(=O)c2cc(NC(=O)CCN3CCOCC3)ccc2O[C@@H]1CN(C)Cc1ccccc1	nt	i	nt	nt	nt
Cc1cc(=O)oc2cc(OCCCC[n+]3ccccc3)ccc12	i	nt	i	i	i
S=C(Nc1ccccn1)c1ccccn1	i	i	i	i	7.8
Cc1ccccc1-c1nnc(-c2ccc(Br)cc2)o1	i	69.1	i	i	i
COc1cccc(/C=N/NC(=O)CN(C)S(=O)(=O)c2ccccc2)c1OC	i	56	i	i	i
CCC(=O)N1C[C@@H](C)[C@H](OC)CN(C)C(=O)c2cc(NC(=O)c3ccno3)ccc2OC[C@@H]1C	nt	i	nt	nt	nt
N#CC(C#N)=C(Nc1ccc(F)cc1)SCc1cccc(Br)c1	nt	nt	64	nt	i
COc1cc2sc3cc(NCC[C@@H]4CCCN4C)ccc3c(=O)c2cc1OC	i	53.0	i	i	i
C[C@H](CO)N1C[C@H](C)[C@@H](CN(C)C(=O)[C@H](C)c2ccccc2)OCc2ccccc2-c2ccccc2C1=O	nt	i	nt	nt	nt
CCN(CC)S(=O)(=O)c1cccc(C(=O)OC2CC(C)OC2=O)c1 (stereo not given)	i	i	i	i	i
COc1ccc(-n2nc(C(=O)NCC(=O)N3CCN(c4ccccc4)CC3)c3ccccc3c2=O)cc1OC	i	45	i	i	i
C[C@H](CO)N1C[C@H](C)[C@@H](CN(C)Cc2ccc3c(c2)OCO3)Oc2ccc(NS(C)(=O)=O)cc2CC1=O	nt	i	nt	nt	nt
COC(=O)c1ccc(COC(=O)CNC(=O)c2ccc(OC)cc2)cc1	i	68.4	i	i	i
SMILES	697 NFkB inh	esBAF inh	Gli-Sufu block	Jurkat NFkB inh	SMARCA2 activ
COc1cc(C)ccc1OCC(=O)NC1CCCCCC1	i	69.3	nt	i	i
C[C@@H]1CN([C@H](C)CO)C(=O)c2cc(N(C)C)ccc2O[C@@H](C)CCCCO[C@H]1CN(C)C(=O)c1ccccc1	nt	i	nt	nt	nt
CSCC(=O)N1CCC(n2nccc2NC(=O)c2ccc3c(c2)OCO3)CC1	i	58	i	i	i
On1onc2c3cc(-c4ccccc4)nc3ccc21	i	i	65	i	i
Cn1c(SCC(=O)N2CCCC2)nc2ccccc21	i	nt	i	i	i
CS(=O)(=O)Nc1ccc2c(c1)[C@H]1C[C@H](CC(=O)NCc3ccc(Oc4ccccc4)cc3)O[C@@H](CO)[C@H]1O2	nt	i	nt	nt	nt
CO[C@H]1CN(C)C(=O)c2cc(NC(=O)Nc3cccc(Cl)c3)ccc2OC[C@@H](C)N(C)C[C@@H]1C	nt	i	nt	nt	nt
COc1ccc(S(=O)(=O)Nc2ccc3c(c2)C(=O)N([C@H](C)CO)C[C@@H](C)[C@@H](CN(C)S(=O)(=O)c2cn(C)cn2)O3)cc1	nt	i	nt	nt	nt
Cc1ccc(OCc2cc(C(=O)N(C)CC3CCOCC3)no2)cc1C	i	69	i	i	i
Cc1c(C(=O)/C=C/c2cccs2)oc2ccc(F)cc12	i	63	i	i	i
C/C(=N\NC(=S)NCc1ccccc1)c1ccc(Cl)s1	i	i	i	i	i
Cc1cc(C)cc(NCc2cc(=O)oc3cc(C)c(O)cc23)c1	i	i	i	i	i
COC(=O)c1ccsc1NC(=O)CCc1ccccc1	i	48	i	i	i
CCCNC(=O)N1C[C@@H]2[C@H](c3ccccc31)[C@@H](CO)N2Cc1cc(F)ccc1F	nt	i	nt	nt	nt
CC(=O)c1cc(Cl)ccc1OCC(=O)NC1CCCC1	i	52.0	i	i	i
Cc1ccc(NC(=O)COc2ccc3c(c2)OCO3)c(Cl)c1	i	47.8	i	i	i
CCOC(=O)c1sc(NC(=O)c2cc3ccccc3o2)nc1C	i	nt	i	i	i
N#Cc1ncccc1CCc1cccc(Cl)c1	i	43	i	i	i
O=C(C[n+]1cccc(Br)c1)c1ccc(-c2ccccc2)cc1	i	44	i	i	i
COC(=O)c1ccccc1-c1ccc(C(c2c(C)[nH][nH]c2=O)c2c(C)[nH][nH]c2=O)o1	i	nt	i	i	7.9
Clc1ccccc1OCCn1nnc2ccccc21	i	63	i	i	i
Cc1ccc2cc(CN(CC3CCCO3)S(=O)(=O)c3ccccc3)c3nnnn3c2c1 (stereo not given)	i	i	i	i	i
CO[C@H]1CN(C)C(=O)c2cc(NC(=O)Nc3ccccc3F)ccc2OC[C@H](C)N(C)C[C@@H]1C	nt	i	nt	nt	nt
O=C(CN1C(=O)CCC1=O)Nc1nc(-c2nc3ccccc3s2)cs1	i	i	i	i	i
CN1C(=O)c2cc(NS(C)(=O)=O)ccc2OC[C@H]2O[C@@H](CC(=O)O)CC[C@H]21	nt	i	nt	nt	nt
SMILES	697 NFkB inh	esBAF inh	Gli-Sufu block	Jurkat NFkB inh	SMARCA2 activ
CSc1ncc(C(=O)Nc2ccccc2F)c(-c2ccccc2)n1	i	i	i	i	i
COc1ccc(-c2csc(NC(=O)c3c(C)noc3C)n2)cc1	i	48	i	i	i
N=C1N(/N=C/c2ccccc2)C(=Nc2ccccc2)C(=S)N1c1ccccc1	i	60	i	i	i
Cc1ccc(OCCC(=O)OCC(=O)NCc2ccccc2)cc1	i	nt	i	i	i
COc1ccccc1-c1ccc2n(c1=O)C[C@@H]1[C@@H](CO)[C@H](C(=O)NCC3CC3)N(S(C)(=O)=O)[C@H]21	nt	i	nt	nt	nt
CCCc1nc2c3ccccc3ccn2c1Cc1cccc(F)c1	nt	45.8	nt	nt	i
Cc1cc(=O)oc2cc(NC(=O)c3ccc(OC(F)F)cc3)ccc12	i	57.0	i	i	i
C[C@@H]1CCCCO[C@@H](CN(C)CC2CCCCC2)[C@@H](C)CN([C@H](C)CO)C(=O)c2cc(NC(=O)Cc3ccccc3)ccc2O1	nt	i	nt	nt	nt
